Measurements reported in PubChem BioAssay (NCI).
About 83,000 compounds went through this panel and 20% of them were active in at least one assay; those are over-represented in the sample as a whole.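 Growth was measured after 48 h exposure to one concentration of compound in 96-well plates. Values under 10 count as active.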 Active and inactive are the calls of the source.

How the values were obtained:
Assay in all cases: NCI-60 one-dose screen, 48 h (100 = growth as untreated, 0 = no growth, -100 = all killed)
Conditions in all cases: 10 µM unless noted
SR leukemia = test system: SR leukemia
RPMI-8226 leukemia = test system: RPMI-8226 leukemia
OVCAR-8 ovarian = test system: OVCAR-8 ovarian
OVCAR-5 ovarian = test system: OVCAR-5 ovarian
OVCAR-4 ovarian = test system: OVCAR-4 ovarian
SK-OV-3 ovarian = test system: SK-OV-3 ovarian
IGROV1 ovarian = test system: IGROV1 ovarian
HS 578T breast = test system: HS 578T breast
NCI/ADR-RES ovarian = test system: NCI/ADR-RES ovarian
T-47D breast = test system: T-47D breast
BT-549 breast = test system: BT-549 breast
MDA-MB-435 melanoma = test system: MDA-MB-435 melanoma
SW-620 colon = test system: SW-620 colon
MCF7 breast = test system: MCF7 breast
HCC-2998 colon = test system: HCC-2998 colon
KM12 colon = test system: KM12 colon
HCT-116 colon = test system: HCT-116 colon

Measured: growth

NC(N)=NS(=O)(=O)c1ccc(N=NC2C(=O)NN(c3ccccc3)C2=O)cc1 (configuration not stated)
inactive: SR leukemia 109% | RPMI-8226 leukemia 98.8% | OVCAR-8 ovarian 104% | OVCAR-5 ovarian 101% | OVCAR-4 ovarian 104% | SK-OV-3 ovarian 112% | IGROV1 ovarian 103% | HS 578T breast 89% | NCI/ADR-RES ovarian 99.9% | T-47D breast 95.8% | BT-549 breast 107% | MDA-MB-435 melanoma 101% | SW-620 colon 100% | MCF7 breast 93.2% | HCC-2998 colon 103% | KM12 colon 103%

CNC(=O)c1cc(Oc2ccc3nc(NC(=O)c4ccc(CN5CCN(C)CC5)c(C(F)(F)F)c4)sc3c2)ccn1
inactive: RPMI-8226 leukemia 19.6% | OVCAR-8 ovarian 73.8% | OVCAR-5 ovarian 80.7% | OVCAR-4 ovarian 52.4% | SK-OV-3 ovarian 87.1% | IGROV1 ovarian 80.1% | HS 578T breast 52.9% | NCI/ADR-RES ovarian 78% | T-47D breast 38% | MDA-MB-435 melanoma 53.9% | SW-620 colon 11.4% | MCF7 breast 28.9% | HCT-116 colon 31.7% | HCC-2998 colon 70.5% | KM12 colon 46.8%
active: SR leukemia -4.18%

CS(=O)(=O)c1nccc(-c2c(-c3ccc(F)c(OCc4ccccc4)c3)nc3sccn23)n1
active: BT-549 breast -0.34%
inactive: SR leukemia 16.6% | RPMI-8226 leukemia 43.3% | OVCAR-8 ovarian 99.6% | OVCAR-5 ovarian 100% | OVCAR-4 ovarian 104% | SK-OV-3 ovarian 117% | IGROV1 ovarian 101% | NCI/ADR-RES ovarian 99.9% | T-47D breast 18.5% | MDA-MB-435 melanoma 101% | SW-620 colon 100% | MCF7 breast 16.5% | HCT-116 colon 38% | HCC-2998 colon 32.2% | KM12 colon 96.5%

C(=C(\C1=NCCN1)n1cnc2ccccc21)/c1ccc2ccccc2c1
inactive: SR leukemia 42.5% | RPMI-8226 leukemia 67.1% | OVCAR-8 ovarian 88.5% | OVCAR-5 ovarian 79.4% | OVCAR-4 ovarian 72.6% | SK-OV-3 ovarian 66% | IGROV1 ovarian 81.2% | HS 578T breast 57.6% | NCI/ADR-RES ovarian 76.6% | T-47D breast 57.1% | BT-549 breast 48.5% | MDA-MB-435 melanoma 25.7% | SW-620 colon 67.9% | MCF7 breast 30.4% | HCT-116 colon 67.1% | KM12 colon 69.2%

O=C(c1ccc(O)cc1)[C@@H]1[C@@H]2CCCN2[C@@]2(C(=O)N(C(=O)c3ccc(F)cc3)c3ccccc32)[C@H]1c1ccc(F)cc1
inactive: SR leukemia 60.8% | RPMI-8226 leukemia 75.6% | OVCAR-8 ovarian 93.2% | OVCAR-5 ovarian 111% | OVCAR-4 ovarian 91.1% | SK-OV-3 ovarian 104% | IGROV1 ovarian 63.1% | NCI/ADR-RES ovarian 98.8% | T-47D breast 89% | BT-549 breast 98.5% | MDA-MB-435 melanoma 88.1% | SW-620 colon 113% | MCF7 breast 86.3% | HCT-116 colon 91.4% | HCC-2998 colon 108% | KM12 colon 100%

CNC(=O)c1cc(Oc2ccc3nc(NC(=O)c4cccc(C(F)(F)F)c4)sc3c2)ccn1
inactive: SR leukemia 111% | RPMI-8226 leukemia 112% | OVCAR-8 ovarian 106% | OVCAR-5 ovarian 97.7% | OVCAR-4 ovarian 101% | SK-OV-3 ovarian 111% | IGROV1 ovarian 107% | HS 578T breast 102% | NCI/ADR-RES ovarian 101% | T-47D breast 96.9% | BT-549 breast 105% | SW-620 colon 105% | MCF7 breast 85.6% | HCT-116 colon 94.1% | HCC-2998 colon 109% | KM12 colon 102%

Fc1ccccc1/C=C(/C1=NCCN1)n1cnc2ccccc21
inactive: SR leukemia 91.7% | RPMI-8226 leukemia 96.9% | OVCAR-8 ovarian 99.6% | OVCAR-5 ovarian 94.8% | OVCAR-4 ovarian 90.9% | SK-OV-3 ovarian 93.1% | IGROV1 ovarian 95.6% | HS 578T breast 93.3% | NCI/ADR-RES ovarian 104% | T-47D breast 99.1% | BT-549 breast 102% | SW-620 colon 101% | MCF7 breast 86.2% | HCT-116 colon 98.7% | HCC-2998 colon 102% | KM12 colon 96.5%

CCN(CC)CCN1C(=O)c2c(c3c4cc(Br)ccc4[nH]c3c3ccc4ccccc4c23)C1=O
active: SR leukemia -24.6% | RPMI-8226 leukemia -42.4% | OVCAR-8 ovarian -58.2% | OVCAR-5 ovarian -95.2% | IGROV1 ovarian -83.7% | NCI/ADR-RES ovarian -76.3% | T-47D breast -34.5% | MDA-MB-435 melanoma -94.7% | SW-620 colon -61.6% | MCF7 breast -80% | HCT-116 colon -80.1% | HCC-2998 colon -89.5%
inactive: OVCAR-4 ovarian 36.6% | SK-OV-3 ovarian 61.9% | BT-549 breast 61.8%

CCc1ccc(NC(=O)N[C@@H](Cc2cccc(F)c2)C(=O)N[C@@H]2C(=O)N3CCC[C@H]3C(=O)N3CCCC[C@H]3C(=O)N[C@@H](CO)C(=O)N3C[C@H](C)C[C@H]3C(=O)O[C@H]2C)c(F)c1
inactive: SR leukemia 31.4% | RPMI-8226 leukemia 20.3% | OVCAR-8 ovarian 20.9% | OVCAR-5 ovarian 36.4% | OVCAR-4 ovarian 24.6% | SK-OV-3 ovarian 21.8% | IGROV1 ovarian 39.5% | HS 578T breast 35.5% | NCI/ADR-RES ovarian 60.6% | T-47D breast 23.1% | BT-549 breast 28.5% | MDA-MB-435 melanoma 20.3% | SW-620 colon 34.6% | MCF7 breast 14.9% | KM12 colon 37.8%
